About 250 (13%) of roughly 1,900 compounds were called active. About 4% were inconclusive and are not listed.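 How the source made its calls: active means fitted curve reaches 40% rescue activity at or below the top valid dose, in every test run; inconclusive means test runs disagree, some active and some inactive; inactive means every run misses the threshold or moves the wrong way.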 These entries were drawn from the full list. Measured potencies and affinities stand elsewhere.
Assay: rescue of simvastatin-induced ATP loss – cell-based, C2C12 myotubes, ATP luminescence, cherry pick, dose response (AID 624405);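 further: myotubes are challenged with simvastatin at 10 µM to lower ATP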
Settings: 48 h, scaled: DMSO wells 0, geranylgeraniol wells 100; series mostly up to 19.5 µM

Question: With `Cc1ccc(-c2nc(CS(=O)CC(=O)NC3CCCCC3)c(C)o2)cc1` (stereo not drawn) as the compound, how does the outcome read?
Answer: Its outcome is “inactive”.

Question: With `C[C@@H]1CN([C@@H](C)CO)C(=O)Cc2cc(NS(=O)(=O)c3ccc(Cl)cc3)ccc2O[C@H]1CN(C)Cc1ccc2c(c1)OCO2` as the compound, how does the outcome read?
Answer: Its outcome is “inactive”.

Question: For `C[C@@H]1CN([C@H](C)CO)C(=O)Cc2cc(NS(=O)(=O)c3ccc(F)cc3)ccc2O[C@H]1CN(C)Cc1ccc2c(c1)OCO2`, which outcome is on record?
Answer: Its outcome is “inactive”.

Question: For `C[C@@H]1CN([C@H](C)CO)C(=O)c2cc(NC(=O)CCC(F)(F)F)ccc2O[C@@H](C)CCCCO[C@@H]1CN(C)Cc1ccc(C(F)(F)F)cc1`, which outcome is on record?
Answer: The outcome was “inactive”.

Question: Which outcome does the source give for `COc1ccc(Cn2nnnc2C(c2ccccc2OC)N2CCC(C(N)=O)CC2)cc1` (stereo not drawn) here?
Answer: The outcome was “inactive”.

Question: With `COc1ccc(OC)c(C(c2nnnn2Cc2ccccc2)N2CCN(C3CCCCC3)CC2)c1` (stereo not drawn) as the compound, how does the outcome read?
Answer: Its outcome is “inactive”.

Question: For `Cc1cnc(-c2nnc(N(C)C(=O)c3cccnc3)s2)cn1`, which outcome is on record?
Answer: Its outcome is “inactive”.

Question: With `C[C@@H]1CN([C@H](C)CO)C(=O)c2cccc(NS(=O)(=O)c3cccs3)c2O[C@@H]1CN(C)S(=O)(=O)c1ccccc1` as the compound, how does the outcome read?
Answer: Its outcome is “inactive”.

Question: For `COc1cccc(NC(=O)c2cccc(OC)c2OC)c1`, which outcome is on record?
Answer: Its outcome is “inactive”.

Question: For `CCOC(=O)N1CCN(C(=O)CSCC(=O)Nc2nc(-c3ccc4c(c3)OCO4)cs2)CC1`, which outcome is on record?
Answer: The outcome was “inactive”.

Question: Which outcome does the source give for `CN1C(=O)c2cc(NC(=O)Cc3cccs3)ccc2OC[C@H]2O[C@@H](CC(=O)NCc3ccc(-c4ccccc4)cc3)CC[C@H]21` here?
Answer: Its outcome is “inactive”.

Question: With `O=C(CSc1ccc2c(c1)OCCO2)Nc1ccc(Br)cc1` as the compound, how does the outcome read?
Answer: Its outcome is “inactive”.

Question: With `CC(Oc1ccc(Cl)cc1Cl)C(=O)N(Cc1ccco1)C1CCS(=O)(=O)C1` (stereo not drawn) as the compound, how does the outcome read?
Answer: Its outcome is “inactive”.

Question: Which outcome does the source give for `O=C(C[C@H]1CC[C@H]2[C@@H](COC[C@@H](O)CN2C(=O)c2cc(Cl)cc(Cl)c2)O1)N1CCc2ccccc2C1` here?
Answer: The outcome was “inactive”.

Question: Which outcome does the source give for `CS(=O)(=O)N(CCc1ccccc1)CC(=O)N1CCc2ccccc2C1` here?
Answer: Its outcome is “inactive”.

Question: With `Cc1cc(C)c2cc(CN(Cc3ccco3)C(=O)NCc3ccccc3)c(=O)[nH]c2c1` as the compound, how does the outcome read?
Answer: The outcome was “inactive”.

Question: Which outcome does the source give for `COc1ccc(NC(=O)Cn2ccc(C(F)(F)F)n2)cc1S(=O)(=O)N1CCOCC1` here?
Answer: The outcome was “inactive”.

Question: For `C[C@@H]1CCCCO[C@H](CN(C)S(=O)(=O)c2ccc(Cl)cc2)[C@@H](C)CN([C@H](C)CO)C(=O)c2cc(NS(C)(=O)=O)ccc2O1`, which outcome is on record?
Answer: Its outcome is “inactive”.

Question: With `CCOC(=O)c1c(C)oc2ccc(OCC(=O)C(C)(C)C)cc12` as the compound, how does the outcome read?
Answer: Its outcome is “inactive”.

Question: For `COc1ccc(C)cc1NC(=O)C1CCCN1C(=O)OCc1ccccc1` (stereo not drawn), which outcome is on record?
Answer: Its outcome is “inactive”.

Question: Which outcome does the source give for `CC(=O)c1cccc(NC(=O)N2CCCC2C(=O)Nc2cc(C)ccc2C)c1` (stereo not drawn) here?
Answer: The outcome was “inactive”.

Question: For `O=C(Nc1ccccc1Cl)N1C[C@H]2[C@@H](c3ccccc31)[C@H](CO)N2Cc1ccccc1`, which outcome is on record?
Answer: Its outcome is “inactive”.

Question: With `C[C@H]1CN([C@@H](C)CO)C(=O)Cc2cc(NC(=O)Nc3ccc(C(F)(F)F)cc3)ccc2O[C@H]1CN(C)Cc1ccc(Oc2ccccc2)cc1` as the compound, how does the outcome read?
Answer: The outcome was “inactive”.

Question: For `C[C@@H]1CCCCO[C@@H](CN(C)Cc2ccc(Cl)c(Cl)c2)[C@@H](C)CN([C@@H](C)CO)C(=O)c2cc(NC(=O)NC3CCCCC3)ccc2O1`, which outcome is on record?
Answer: Its outcome is “inactive”.

Question: With `Cc1sc2nc(CN(C(=O)c3cccs3)C3CCCC3)[nH]c(=O)c2c1C` as the compound, how does the outcome read?
Answer: The outcome was “inactive”.

Question: Which outcome does the source give for `C[C@@H]1CN([C@@H](C)CO)C(=O)Cc2cc(NC(=O)Cc3cn(C)c4ccccc34)ccc2O[C@H]1CN(C)Cc1ccc(Cl)c(Cl)c1` here?
Answer: The outcome was “inactive”.

Question: With `Cc1ccc(CSc2nnc3nc(C)cc(C)n23)cc1` as the compound, how does the outcome read?
Answer: The outcome was “inactive”.

Question: Which outcome does the source give for `O=C(CSc1ncn(-c2ccccc2)n1)Nc1ccc2c(c1)OCCO2` here?
Answer: Its outcome is “inactive”.

Question: With `CCOC(=O)Nc1c(C(=O)OC)[nH]c2cc(OC)ccc12` as the compound, how does the outcome read?
Answer: Its outcome is “inactive”.

Question: Which outcome does the source give for `CC(C)CCNc1ncnc2c1cnn2Cc1ccccc1Cl` here?
Answer: Its outcome is “inactive”.

Question: Which outcome does the source give for `Cc1ccccc1S(=O)(=O)N(C)C[C@H]1OCc2ccccc2-c2c(n(C)c3ccccc23)C(=O)N([C@H](C)CO)C[C@H]1C` here?
Answer: The outcome was “inactive”.

Question: For `Cc1cccc(S(=O)(=O)N(C)C[C@H]2OCc3ccccc3-c3c(n(C)c4ccccc34)C(=O)N([C@@H](C)CO)C[C@H]2C)c1`, which outcome is on record?
Answer: Its outcome is “inactive”.

Question: With `C[C@H](CO)N1C[C@H](C)[C@@H](CN(C)S(=O)(=O)c2ccccc2)OCCCC[C@H](C)Oc2ccc(N(C)C)cc2C1=O` as the compound, how does the outcome read?
Answer: The outcome was “inactive”.

Question: Which outcome does the source give for `C[C@@H]1CN([C@@H](C)CO)C(=O)c2cc(NC(=O)NC3CCCCC3)ccc2O[C@@H](C)CCCCO[C@H]1CN(C)C(=O)c1ccccc1` here?
Answer: The outcome was “inactive”.

Question: With `COc1ccc(CN2[C@H](CO)[C@@H]3c4ccccc4N(C(=O)C4CC4)C[C@@H]32)cc1` as the compound, how does the outcome read?
Answer: The outcome was “inactive”.

Question: With `C=C(C)Cn1c(CCCNC(=O)C(C)(C)C)nc2ccccc21` as the compound, how does the outcome read?
Answer: Its outcome is “inactive”.

Question: Which outcome does the source give for `CCc1nc2ccccc2n(CCOCCOCCn2c(=O)c(CC)nc3ccccc32)c1=O` here?
Answer: The outcome was “inactive”.

Question: For `CCC(=O)NCCc1nc2ccccc2n1Cc1ccccc1`, which outcome is on record?
Answer: Its outcome is “inactive”.

Question: Which outcome does the source give for `CCCCCCN1Cc2ccccc2C1` here?
Answer: Its outcome is “inactive”.

Question: For `Cc1ccc(OCCCn2c(CO)nc3ccccc32)cc1`, which outcome is on record?
Answer: Its outcome is “inactive”.

Question: For `CCCCn1c(=O)c(-c2ccccc2)c(O)c2ccccc21`, which outcome is on record?
Answer: Its outcome is “inactive”.

Question: Which outcome does the source give for `CCN1CCCC1CNC(=O)c1c(O)c2c([nH]c1=O)CCCC2` (stereo not drawn) here?
Answer: Its outcome is “inactive”.

Question: With `COCC(C)NS(=O)(=O)c1ccc(C)cc1` (stereo not drawn) as the compound, how does the outcome read?
Answer: Its outcome is “inactive”.

Reference: PubChem BioAssay AID624405 (Broad Institute, 2012)
